Experimental data as given in PubChem BioAssay AID485364 (National Center for Advancing Translational Sciences (NCATS), 2010).
In all, about 360,000 compounds went through this assay and about 11,000 (3.1%) were called active. Roughly 4% stayed inconclusive and do not appear here. Calls come from the whole dose curve; as a rule, active = well fitted inhibition curve with a large enough effect; inconclusive = small, poorly fitted or top-dose-only effect; inactive = no such curve, though single readings can be large or run the other way. The entries come from a sample that favours actives as a whole.

Biological target: Schistosoma mansoni thioredoxin glutathione reductase (TGR) (UniProt Q962Y6)
Test: qHTS Assay for the Inhibitors of Schistosoma Mansoni Peroxiredoxins; note: nearly all actives have a fitted effect of over 60% in size
Conditions: purified TGR, DTNB reduction, TNB absorbance 405 nm; series mostly up to 114 µM; activity change, negative = inhibition: at the top concentration
Description: Schistosomiasis is a major neglected tropical disease that currently affects over 200 million. It is caused by different species of flatworms, such as Schistosoma mansoni. Over the last century, drugs to treat the disease have evolved from potassium antimonyl tartrate, artemisinin, oxamniquine, to praziquantel, with praziquantel remaining the universally-used single drug of choice over the past three decades. However, transmission rates have changed little with praziquantel, and there is evidence for the development of drug resistant parasites. Because there is currently no suitable alternative therapy available, there is an urgent need to identify new targets and drugs for schistosomiasis treatment. Thioredoxin glutathione reductase (TGR), one uniquely positioned S. mansoni enzyme, has been identified as a major component of the worms' distinct and compressed antioxidant "firewall". TGR is a multifunctional enzyme that catalyzes the interconversion between reduced and oxidized forms of both glutathione (GSH) and thioredoxins, thus making it an attractive new antiparasitic target. Recently, a quantitative high-throughput screen of the NIH Molecular Libraries Small Molecule Repository (MLSMR, ~71K at the time of the screen in 2007) was performed using an assay that targeted both TGR and peroxiredoxin2 (Prx2, an H2O2-reducing enzymatic component of the S. mansoni redox "firewall") by following the decrease of NADPH fluorescence. […] Additional mechanistic link between exogenous NO donation and parasitic injury for the oxadiazole-2-oxide class of compounds was also expanded and better defined. Although the screen addressed both TGR and Prx2, the assay required post-screen target deconvolution for further characterization of the actives. In addition, the fluorescence assay was also subject to fluorescence interference from compound library members. We have developed a 1536-well-based kinetic HTS assay to address TGR alone. The assay followed the reduction of 5, 5'-dithiobis (2-nitrobenzoic acid) (DTNB) (Ellman's reagent) by NADPH and measured the increase in absorbance at 412 nm of the reaction product, TNB. […] This assay format can be used to screen the current MLSMR collection (with >300K compounds available) to find novel TGR inhibitors. Furoxan is a good choice to serve as a positive control in the primary HTS assay.
Three microliters of reagents (100 uM NADPH and 20 nM TGR or 100 uM NADPH as no-enzyme control) were dispensed into 1,536-well black clear-bottomed plates. Compounds (23 nL) were transferred via Kalypsys pin tool equipped with 1536-pin array (10 nL slotted pins, V&P Scientific, San Diego, CA). The plates were then be incubated for 15 min at room temperature, and 1 uL aliquot of 500 uM NADPH were added, immediately followed by a 1 uL aliquot of 15 mM DTNB to start the reaction. The plate was transferred to a ViewLux high-throughput CCD imager (Perkin-Elmer, Wellesley, MA) where kinetic measurements of the TNB absorbance were acquired using a 405 excitation filter. Throughout the screen, reagent bottles and all liquid lines were made light-tight to minimize reagent degradation. All screening operations were performed on a fully integrated robotic system (Kalypsys, San Diego, CA) containing one RX-130 and two RX-90 anthropomorphic robotic arms (Staubli, Duncan, SC). Library plates were screened starting from the lowest and proceeding to the highest concentration, and a "double-dipping" step of the highest concentration was required to access higher concentrations of compounds. Vehicle-only plates, with DMSO being pin-transferred to the entire column 5-48 compound area, were inserted uniformly at the beginning and the end of each library in order to monitor for and record any shifts in the background, which can be affected by reagent dispensers or loss in enzyme activity overtime. […]
% is set by controls: 0 for no effect and ±100 for the full control effect; potency is the fitted concentration of half-maximal effect.

| SMILES | activity change, negative = inhibition | Potency |
| --- | --- | --- |
| CC(C)CNC(=O)CC(c1ccccc1)c1c(O)ccc2ccccc12 (centres undefined) | -1.45% (inactive) |  |
| COc1cc(OC)c(N(C)C(=O)c2cc3c(=O)oc4ccccc4c3s2)cc1Cl | -2.14% (inactive) |  |
| CC(=O)N1CCc2cc(S(=O)(=O)NC(Cc3ccccc3)C(=O)NCc3ccc(C)cc3)ccc21 (centres undefined) | 0.332% (inactive) |  |
| COC(=O)C(NC(C)=O)(Nc1nc2c(s1)CCCC2)C(F)(F)F (centres undefined) |  | 50.1 µM (active) |
| COc1ccc(C2Sc3ccccc3NC3=C2C(=O)c2ccccc23)c(OC)c1OC (centres undefined) | -17.6% (inactive) |  |
| Cc1n[nH]c(=O)c2c(NC(=O)CSc3cc(Cl)ccc3Cl)oc(C)c12 | 2.22% (inactive) |  |
| Cc1ccccc1NC(=S)Nc1cccc([N+](=O)[O-])c1 |  | 44.7 µM (active) |
| Cc1ccc(/C=C/C(=O)Nc2cc(S(=O)(=O)N3CCCCCC3)ccc2OCC(F)(F)F)o1 | -10.1% (inactive) |  |
| Cc1cc(=O)n2[nH]c(-c3sccc3-n3c(C)ccc3C)cc2n1 |  | 31.6 µM (active) |
| Cc1ccccc1OCCSc1nc2ccc(NC(=O)c3ccco3)cc2s1 | 4.23% (inactive) |  |
| CCOC(=O)C1CCN(C(=O)CSc2c3c(nc4ccc(Cl)cc24)CCCC3)CC1 | -4.41% (inactive) |  |
| CN(C)[C@@H]1C(=O)C(C(N)=O)=C(O)[C@@]2(O)C(=O)C3=C(O)c4c(O)ccc(Cl)c4[C@@H](O)[C@H]3C[C@@H]12 |  | 39.8 µM (active) |
| CCc1cc2c(cc3c(=O)n(CC(=O)NCc4cccc(Cl)c4)nc(CC)n32)s1 | 4.93% (inactive) |  |
| CCN(CC(=O)Nc1c(F)cccc1F)C(=O)c1ccc(Sc2nncn2C)c([N+](=O)[O-])c1 | 0.198% (inactive) |  |
| CCOC(=O)C1CCN(c2csc3ccc(C)cc3c2=O)CC1 | -5.6% (inactive) |  |
| COc1ccc(CNC(=O)c2cc3c(=O)[nH]c4ccc(C)cc4c3s2)c(OC)c1 | 8.13% (inactive) |  |
| N#CC1=C(N)C(C#N)(C#N)[C@H](c2ccsc2)[C@H]2COCC=C12 |  | 12.6 µM (active) |
| CCOc1ccccc1NC(=O)C1=C(C)Nc2ncnn2C1c1ccc(NC(C)=O)cc1 (centres undefined) | 0.38% (inactive) |  |
| N#CC1=C(N)Oc2c(sc3ccccc23)C1c1ccco1 (centres undefined) |  | 31.6 µM (active) |
| CN1c2ccc(Cl)cc2-c2nc(SCC(=O)Nc3cc(F)ccc3F)ncc2S1(=O)=O | 0.619% (inactive) |  |
| Cc1ccc(-n2ncc3c(=O)[nH]cnc32)c(C)c1 | 0% (inactive) |  |
| CC(=O)Nc1cccc(NC(=O)CSc2nccn2Cc2ccc3c(c2)OCO3)c1 | 0.562% (inactive) |  |
| CC(=O)Nc1ccc(NC(=O)CCCc2nc(-c3ccc(C(C)(C)C)cc3)no2)cc1 | 0.679% (inactive) |  |
| CCOc1ccc2[nH]c(=O)c(CN(Cc3nnnn3Cc3ccccc3)CC3CCCO3)cc2c1 (centres undefined) | -4.32% (inactive) |  |
| COC(=O)C(CC(=O)Nc1cc(C)ccc1C)Nc1ccccc1OC (centres undefined) | -24.7% (inactive) |  |

| SMILES | activity change, negative = inhibition | Potency |
| --- | --- | --- |
| COc1ccccc1Nc1nc(N)nc(N)c1S(=O)(=O)c1ccccc1 | 4.24% (inactive) |  |
| Cc1nnc(SCC(=O)N2CCOCC2)[nH]c1=O | -0.867% (inactive) |  |
| Cc1cccc(CC(=O)N2CC(=O)Nc3ccc(F)cc3C2c2ccccc2)c1 (centres undefined) | -2.49% (inactive) |  |
| COc1cccc(CNC(=O)c2ccc3c(c2)sc2nc(-c4cccc(OC)c4)cn23)c1 | -0.0879% (inactive) |  |
| CCc1ccccc1NC(=O)[C@@H]1CCC(=O)N1C1OC(=O)c2c1ccc(OC)c2OC (some centres undefined) | -3.57% (inactive) |  |
| Cc1noc2ncnc(NCc3ccccc3Cl)c12 | -1.77% (inactive) |  |
| CCCC12CN3CC(CCC)(CN(C1)C3c1c[nH]c3ccc(OC)cc13)C2=O (centres undefined) | 34.3% (inactive) |  |
| C=CCn1c(SCc2c(C)noc2C)nc2sc3c(c2c1=O)CCC(C)C3 (centres undefined) | 5.66% (inactive) |  |
| Cc1ccc(CCNC(=O)c2nnc(Cc3cccc(F)c3)o2)cc1 | -8.78% (inactive) |  |
| Cc1nc2ccccc2c(=O)n1-c1ccc(Cl)cc1Cl | -34.9% (inactive) |  |
| Cc1cccc(C2CC(=O)Oc3c2c(=O)n(C)c2ccccc32)c1 (centres undefined) | 0.0135% (inactive) |  |
| COc1ccccc1N(C(=O)Cn1nnc2ccccc21)C(C(=O)NCc1ccco1)c1ccc(C)o1 (centres undefined) |  | 44.7 µM (active) |
| Cc1ccc(Cl)cc1-c1ccc(/C=N/n2cnnc2)o1 | 5.78% (inactive) |  |
| COc1ccc(N2CCN(S(=O)(=O)c3ccc4c(c3)NC(=O)C(C)C(=O)N4)CC2)cc1 (centres undefined) | -0.727% (inactive) |  |
| O=C(NCc1ccco1)C1CCCN(S(=O)(=O)c2cccc3nonc23)C1 (centres undefined) |  | 22.4 µM (active) |
| COC(=O)c1ccc(NC(=O)c2cccc3c2C(=O)N(C2CCCCC2)C3)cc1 | 1.52% (inactive) |  |
| CCOc1ccc(/C=C(\C#N)c2nc3ccccc3c(=O)[nH]2)cc1OC | 1.74% (inactive) |  |
| CC1=C(C(=O)Nc2ccc(Cl)cc2)C(c2ccco2)NC(=O)N1 (centres undefined) | 3.63% (inactive) |  |
| COc1cc(NC(=O)CSc2nc3nc(C)c(Cc4ccc(C)cc4)c(C)n3n2)cc(OC)c1OC | 3.82% (inactive) |  |
| CC(C)C(=O)Nc1nc2c(s1)CC(C(C)(C)C)CC2 (centres undefined) | -0.633% (inactive) |  |
| Cc1ccc(S(=O)(=O)N2CCN(S(=O)(=O)N3CCOCC3)CC2)cc1 | 0.025% (inactive) |  |
| CCc1cccc(NC(=O)c2cc(-c3ccccc3)n[nH]2)c1 | -7.19% (inactive) |  |
| Cc1ccc(OCCSc2nc3ccc(NC(=O)COc4ccc(C)cc4)cc3s2)cc1 | 1.48% (inactive) |  |
| COc1cc([N+](=O)[O-])ccc1NC(=O)COC(=O)CCOc1ccc(C)cc1 |  | 35.5 µM (active) |
